Laboratory results from PubChem BioAssay AID1159580 (chemical genetic matrix, 2015).
The whole screen tested about 5,500 compounds, of which about 2,000 (36%) were called active. Inconclusive results (about 18%) are left out. No stated cut-off is given here; in the data, active means normalized growth mostly below about 0.91 (no sharp cut-off); inconclusive means no clear call, values can overlap the other calls; inactive means mostly above about 0.92. This is one part of the list.

Experiment: chemical genetic growth profiling, strain panel (AID 1159580);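 further: tested at 20 µM; growth read once vehicle control cultures reached saturation at 30 °C; 1 = growth at the plate median or of vehicle wells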
Conditions: growth OD

Measured: normalized growth

CC(C)(S)[C@@H](N)C(=O)O
inactive: S. cerevisiae deletion strains, locus YJR043C, strain POL32, stronger effect = lower value 1 | S. cerevisiae deletion strains, locus YJR066W, strain TOR1, stronger effect = lower value 0.952 | S. cerevisiae deletion strains, locus YKL009W, strain mrt4, stronger effect = lower value 0.988 | S. cerevisiae deletion strains, locus YKL068W, stronger effect = lower value 0.995 | S. cerevisiae deletion strains, locus YKL085W, strain MDH1 (second series), stronger effect = lower value 0.993 | S. cerevisiae deletion strains, locus YKL085W, strain MDH1, stronger effect = lower value 0.993 | S. cerevisiae deletion strains, locus YKL160W, strain elf1, stronger effect = lower value 1.03 | S. cerevisiae deletion strains, locus YKL190W, strain CNB1, stronger effect = lower value 0.999 | S. cerevisiae deletion strains, locus YKR001C, strain vps1, stronger effect = lower value 0.988 | S. cerevisiae deletion strains, locus YKR026C, strain gcn3, stronger effect = lower value 0.994 | S. cerevisiae deletion strains, locus YKR091W, strain srl3, stronger effect = lower value 1 | S. cerevisiae deletion strains, locus YLL001W, strain dnm1, stronger effect = lower value 1.02 | S. cerevisiae deletion strains, locus YLL026W, stronger effect = lower value 1.01 | S. cerevisiae deletion strains, locus YLL041C, strain sdh2, stronger effect = lower value 1 | S. cerevisiae deletion strains, locus YLR027C, strain aat2, stronger effect = lower value 0.995 | S. cerevisiae deletion strains, locus YLR039C, strain RIC1, stronger effect = lower value 1.02 | S. cerevisiae deletion strains, locus YLR058C, strain SHM2, stronger effect = lower value 1.01 | S. cerevisiae deletion strains, locus YLR102C, strain apc9, stronger effect = lower value 0.992 | S. cerevisiae deletion strains, locus YLR113W, strain HOG1, stronger effect = lower value 0.99 | S. cerevisiae deletion strains, locus YLR221C, strain rsa3, stronger effect = lower value 1 | S. cerevisiae deletion strains, locus YLR258W, strain gsy2, stronger effect = lower value 1 | S. cerevisiae deletion strains, locus YLR262C, strain YPT6 (second series), stronger effect = lower value 1.02 | S. cerevisiae deletion strains, locus YLR262C, strain YPT6, stronger effect = lower value 1 | S. cerevisiae deletion strains, locus YLR268W, strain sec22, stronger effect = lower value 0.969 | S. cerevisiae deletion strains, locus YLR320W, strain mms22, stronger effect = lower value 1.04 | S. cerevisiae deletion strains, locus YLR330W, strain CHS5, stronger effect = lower value 1.01 | S. cerevisiae deletion strains, locus YLR342W, strain FKS1 (second series), stronger effect = lower value 1.03 | S. cerevisiae deletion strains, locus YLR342W, strain FKS1, stronger effect = lower value 1.01 | S. cerevisiae deletion strains, locus YLR357W, strain rsc2, stronger effect = lower value 1 | S. cerevisiae deletion strains, locus YLR370C, strain arc18, stronger effect = lower value 1 | S. cerevisiae deletion strains, locus YLR371W, strain rom2, stronger effect = lower value 0.994 | S. cerevisiae deletion strains, locus YLR384C, strain iki3, stronger effect = lower value 0.993 | S. cerevisiae deletion strains, locus YLR418C, strain cdc73, stronger effect = lower value 0.98 | S. cerevisiae deletion strains, locus YML016C, strain PPZ1, stronger effect = lower value 1.02 | S. cerevisiae deletion strains, locus YML032C, strain rad52, stronger effect = lower value 0.991 | S. cerevisiae deletion strains, locus YML120C, strain ndi1, stronger effect = lower value 0.998 | S. cerevisiae deletion strains, locus YML124C, strain tub3, stronger effect = lower value 0.994 | S. cerevisiae deletion strains, locus YMR058W, strain fet3, stronger effect = lower value 1.01 | S. cerevisiae deletion strains, locus YMR078C, strain ctf18, stronger effect = lower value 0.988 | S. cerevisiae deletion strains, locus YMR125W, strain sto1, stronger effect = lower value 1 | S. cerevisiae deletion strains, locus YMR129W, stronger effect = lower value 0.996 | S. cerevisiae deletion strains, locus YMR205C, strain PFK2, stronger effect = lower value 1.04 | S. cerevisiae deletion strains, locus YMR223W, strain ubp8, stronger effect = lower value 0.999 | S. cerevisiae deletion strains, locus YMR231W, strain pep5, stronger effect = lower value 0.999 | S. cerevisiae deletion strains, locus YMR307W, strain GAS1, stronger effect = lower value 1.01 | S. cerevisiae deletion strains, locus YNL067W, strain RPL9B, stronger effect = lower value 0.993 | S. cerevisiae deletion strains, locus YNL071W, strain lat1, stronger effect = lower value 1 | S. cerevisiae deletion strains, locus YNL183C, strain NPR1, stronger effect = lower value 0.964 | S. cerevisiae deletion strains, locus YNL209W, strain ssb2, stronger effect = lower value 0.997 | S. cerevisiae deletion strains, locus YNL233W, strain BNI4, stronger effect = lower value 1.02 | S. cerevisiae deletion strains, locus YNL248C, strain rpa49, stronger effect = lower value 1 | S. cerevisiae deletion strains, locus YNL250W, strain rad50, stronger effect = lower value 0.985 | S. cerevisiae deletion strains, locus YNL271C, strain bni1, stronger effect = lower value 0.988 | S. cerevisiae deletion strains, locus YNL298W, strain CLA4, stronger effect = lower value 0.991 | S. cerevisiae deletion strains, locus YNL307C, strain MCK1, stronger effect = lower value 0.992 | S. cerevisiae deletion strains, locus YNL322C, strain KRE1 (second series), stronger effect = lower value 1.01 | S. cerevisiae deletion strains, locus YNR049C, strain mso1, stronger effect = lower value 0.997 | S. cerevisiae deletion strains, locus YNR052C, strain pop2, stronger effect = lower value 0.988 | S. cerevisiae deletion strains, locus YOL006C, strain TOP1, stronger effect = lower value 1.08 | S. cerevisiae deletion strains, locus YOL012C, strain htz1 0.654 | S. cerevisiae deletion strains, locus YOL147C, strain pex11, stronger effect = lower value 0.984 | S. cerevisiae deletion strains, locus YOR001W, strain rrp6, stronger effect = lower value 0.989 | S. cerevisiae deletion strains, locus YOR061W, strain CKA2, stronger effect = lower value 1.01 | S. cerevisiae deletion strains, locus YOR069W, strain VPS5, stronger effect = lower value 1 | S. cerevisiae deletion strains, locus YOR070C, strain gyp1, stronger effect = lower value 1.01 | S. cerevisiae deletion strains, locus YOR080W, strain dia2, stronger effect = lower value 1 | S. cerevisiae deletion strains, locus YOR083W, strain WHI5, stronger effect = lower value 1.04 | S. cerevisiae deletion strains, locus YOR106W, strain vam3, stronger effect = lower value 1.03 | S. cerevisiae deletion strains, locus YOR136W, strain idh2, stronger effect = lower value 0.994 | S. cerevisiae deletion strains, locus YOR144C, strain elg1, stronger effect = lower value 0.992 | S. cerevisiae deletion strains, locus YOR184W, strain ser1, stronger effect = lower value 1.01 | S. cerevisiae deletion strains, locus YOR231W, strain MKK1, stronger effect = lower value 1.01 | S. cerevisiae deletion strains, locus YOR265W, strain rbl2, stronger effect = lower value 1 | S. cerevisiae deletion strains, locus YOR270C, strain vph1, stronger effect = lower value 0.989 | S. cerevisiae deletion strains, locus YOR290C, strain snf2, stronger effect = lower value 1.04 | S. cerevisiae deletion strains, locus YOR316C, strain cot1, stronger effect = lower value 0.993 | S. cerevisiae deletion strains, locus YPL051W, strain arl3, stronger effect = lower value 1.02 | S. cerevisiae deletion strains, locus YPL078C, strain atp4, stronger effect = lower value 1.01 | S. cerevisiae deletion strains, locus YPL106C, strain sse1, stronger effect = lower value 1.03 | S. cerevisiae deletion strains, locus YPL240C, strain hsp82, stronger effect = lower value 0.988 | S. cerevisiae deletion strains, locus YPL241C, strain CIN2, stronger effect = lower value 1.01 | S. cerevisiae deletion strains, locus YPL256C, strain CLN2, stronger effect = lower value 0.986 | S. cerevisiae deletion strains, locus YPR119W, strain clb2, stronger effect = lower value 1 | S. cerevisiae deletion strains, locus YPR141C, strain kar3, stronger effect = lower value 0.993 | S. cerevisiae deletion strains, locus YPR163C, strain tif3, stronger effect = lower value 0.991 | S. cerevisiae deletion strains, locus YPR167C, strain met16, stronger effect = lower value 0.991 | S. cerevisiae deletion strains, strain wtn01, stronger effect = lower value 0.976 | S. cerevisiae strains, strain wild type, stronger effect = lower value 1.01
